# Screens from PubChem BioAssay.
# NCOA1 inh = inhibitors of human steroid receptor coactivator 1 (SRC1). Q15788. HEK293 GAL4-SRC1 luciferase reporter, luminescence. inhibition, % at 3.6 µM. 0.12% of 360,000 active. AID 588354;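 active = inhibition above the campaign mean plus 3 SD, with each screening campaign given its own cutoff, cut at about 60% in these data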;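 also: 0% = DMSO treated cells and 100% = gossypol at 36 µM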
# Target sequence (Q15788 whole entry, looked up, the tested form may be a part): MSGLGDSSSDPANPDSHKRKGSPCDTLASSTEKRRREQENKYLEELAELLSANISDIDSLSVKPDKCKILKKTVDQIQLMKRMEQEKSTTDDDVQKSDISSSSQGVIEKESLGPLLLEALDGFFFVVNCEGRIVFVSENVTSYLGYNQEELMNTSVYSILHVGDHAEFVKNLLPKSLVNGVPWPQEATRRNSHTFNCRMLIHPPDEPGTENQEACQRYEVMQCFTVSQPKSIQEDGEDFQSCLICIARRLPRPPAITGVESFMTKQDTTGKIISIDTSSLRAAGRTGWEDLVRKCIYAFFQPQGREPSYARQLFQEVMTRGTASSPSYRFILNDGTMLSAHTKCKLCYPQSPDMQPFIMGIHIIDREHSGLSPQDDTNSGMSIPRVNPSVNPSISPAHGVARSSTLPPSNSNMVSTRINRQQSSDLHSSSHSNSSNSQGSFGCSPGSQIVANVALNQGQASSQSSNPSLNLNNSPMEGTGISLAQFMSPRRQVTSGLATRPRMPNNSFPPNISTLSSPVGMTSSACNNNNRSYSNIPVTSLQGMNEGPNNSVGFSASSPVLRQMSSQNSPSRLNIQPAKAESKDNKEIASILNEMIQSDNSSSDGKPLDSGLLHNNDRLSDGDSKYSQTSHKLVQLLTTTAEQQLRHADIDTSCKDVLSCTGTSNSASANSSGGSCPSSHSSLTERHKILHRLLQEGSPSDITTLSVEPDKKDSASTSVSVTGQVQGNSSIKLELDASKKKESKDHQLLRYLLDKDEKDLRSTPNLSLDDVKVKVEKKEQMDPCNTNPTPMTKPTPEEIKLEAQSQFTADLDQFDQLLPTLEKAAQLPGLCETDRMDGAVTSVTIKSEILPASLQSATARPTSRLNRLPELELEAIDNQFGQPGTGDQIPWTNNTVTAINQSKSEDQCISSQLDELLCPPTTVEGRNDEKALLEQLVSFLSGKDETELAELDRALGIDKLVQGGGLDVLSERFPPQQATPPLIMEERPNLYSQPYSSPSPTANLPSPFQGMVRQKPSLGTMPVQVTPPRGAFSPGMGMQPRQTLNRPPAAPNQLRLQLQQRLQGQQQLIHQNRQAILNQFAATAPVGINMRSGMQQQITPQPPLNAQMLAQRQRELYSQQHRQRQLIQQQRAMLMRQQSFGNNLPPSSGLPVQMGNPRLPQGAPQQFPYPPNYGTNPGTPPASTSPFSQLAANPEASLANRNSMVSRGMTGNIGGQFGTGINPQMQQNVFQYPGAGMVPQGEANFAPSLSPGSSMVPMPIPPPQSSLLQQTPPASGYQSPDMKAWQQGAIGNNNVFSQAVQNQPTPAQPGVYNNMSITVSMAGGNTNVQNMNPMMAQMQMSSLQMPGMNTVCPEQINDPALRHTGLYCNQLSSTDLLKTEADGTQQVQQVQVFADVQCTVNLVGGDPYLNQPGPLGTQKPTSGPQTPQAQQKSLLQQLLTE
# Gli-Sufu block = antagonists of Gli-Sufu signaling; Sufu-KO-LIGHT fibroblasts, Gli luciferase reporter luminescence; inhibition, % at 5 µM; 0.74% of 340,000 active;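 active = inhibition above about 55%, limit read from the data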;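 also: 0% = DMSO-treated cells and 100% = wells with medium but no cells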
# LRH-1 inv ag = suppresses constitutive activity of human LRH-1. 0.13% of 360,000 active. O00482. inhibition, % at 3.6 µM. AID 602396. HEK293T StAR-luciferase reporter, LRH-1 transfected, 24 h;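 active = inhibition above the mean inhibition of all tested compounds plus 3 SD, cut at about 73% in these data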;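 also: 0% = DMSO wells and 100% = reporter-only cells lacking LRH-1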
# NR2F2 inh = blocks human COUP-TFII nuclear receptor. P24468. AID 686940. 0.7% of 370,000 active. inhibition, % at 8.6 µM. HEK293T NGFI-A luciferase reporter, luminescence;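 active = inhibition above a per-plate cutoff, mean inhibition of test wells between control levels plus 3 SD, cut at about 38% in these data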;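 also: cells cotransfected with COUP-TFII expression vector driving the NGFI-A reporter; 0% = median of COUP-TF2 test wells and 100% = reporter-only cells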
# SRC2 inh = human SRC2 (NCOA2) inhibition. HEK293 GAL4-SRC2 luciferase reporter, luminescence. inhibition, % at 9 µM. 0.17% of 370,000 active. AID 651957;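 active = inhibition above the mean inhibition of all tested compounds plus 3 SD, set per campaign, cut at about 52% in these data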;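 also: 0% = DMSO treated cells and 100% = cells given Gossypol at 36 µM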
# NCOA3 inh = human NCOA3 inhibition | HEK293 GAL4-SRC3 luciferase reporter, luminescence | 0.17% of 360,000 active | AID 588352 | inhibition, % at 3.6 µM;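 active = inhibition above a per-campaign cutoff, the mean of all compounds plus 3 SD, cut at about 60% in these data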;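 also: 0% = DMSO-treated cells and 100% = gossypol-treated cells at 36 µM; higher means less SRC3-driven luciferase light from the GAL4 reporter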
# Gli antag conf = confirmation of Gli-SUFU pathway antagonists; shares compounds with Gli-Sufu block; 40% of 2,500 active; inhibition, % at 5 µM; Sufu-KO-LIGHT cells, Gli luciferase reporter, luminescence;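 active = mean inhibition at 5 µM reaching about 45%, limit read from the data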;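 also: plate controls were DMSO-treated cells for no effect and wells lacking cells for full effect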
# SufuKO cytotox = cytotoxicity counter-screen for Gli-SUFU antagonists | shares compounds with Gli-Sufu block | Sufu-KO-LIGHT cells cytotoxicity, ATP luminescence | cytotoxicity, % at 5 µM | 32% of 2,500 active | AID 651994;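 active = mean cytotoxicity at 5 µM above about 25%, limit read from the data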;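 also: cells exposed to compound overnight for roughly 16 to 18 hours; plate controls were DMSO wells with cells for no effect and medium without cells for full effect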
# Wnt3a cs = inhibits Wnt3a reporter, counter-screen for Gli-SUFU antagonists; shares compounds with Gli-Sufu block; Wnt-LIGHT cells, Wnt3a-driven luciferase reporter, luminescence; inhibition, % at 6.25 µM; 20% of 2,500 active;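 active = mean inhibition above about 25%, limit read from the data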
# * marks the source's active call; other numbers are inactive results; x = no result shown. Most compounds without a hit are left out; they make up all but 1.3% or so of the library.
SMILES,NCOA1 inh,Gli-Sufu block,LRH-1 inv ag,NR2F2 inh,SRC2 inh,NCOA3 inh,Gli antag conf,SufuKO cytotox,Wnt3a cs
C[C@H]1[C@@H]2C[C@@]3(O[C@H](c4ccccn4)N=C3C[C@@H]1c1ccccc1)N(Cc1ccncc1)C2=O,x,x,x,-7,-19,x,x,x,x
CCOc1ccc(S(=O)(=O)N(C)c2ccc(OCC(=O)NCc3ccco3)cc2)cc1,-8,95*,-17,-2,-4,-45,10,3,-30
CCn1cc(C(=O)NCCN(C)CCc2ccccc2)c(=O)c2cc(S(=O)(=O)N(C)C)ccc21,-23,69*,-9,-5,-9,-6,24,0,-2
COc1cc(C2C3=C(COC3=O)Oc3cc4c(cc32)OCO4)cc(OC)c1OC(C)=O (stereo not drawn),-4,63*,16,-73,9,20,50*,63*,-2
COc1cc(Br)cc(/C=N/N(CCO)C2=NS(=O)(=O)c3ccccc32)c1OC,-11,64*,-9,-1,-73,-20,42,7,-12
CSCCC(C(=O)NC(C)(C)C)n1c(-c2ccc3c(c2)OCO3)nc2ccccc21 (stereo not drawn),x,x,1,-30,-53,x,x,x,x
CC1CCc2nc(NC(=O)c3ccc(S(=O)(=O)N4CCCc5ccccc54)cc3)sc2C1 (stereo not drawn),6,2,-3,3,-6,2,x,x,x
CN1CCc2c(sc3c2c(=O)n(-c2ccccc2)c2nnc(SCc4ccc(Cl)cc4)n32)C1,-27,51,1,14,-10,-1,25,15,-24
Cc1ccc(Cn2c(N3CCN(CCO)CC3)nc3c2c(=O)n(C)c(=O)n3C)cc1,-7,51,-11,8,-26,-2,15,8,-6
O=C1/C(=C/c2ccccc2O)SC(=S)N1Cc1cccnc1,15,72*,3,4,-20,2,31,9,-102
CC(C)(C)OC(=O)NCCCCCc1cn(CC(=O)NCCCCCCCCCCC(=O)N2CCN(C(=O)OC(C)(C)C)CC2)nn1,-1,56*,-26,11,-24,-5,62*,26*,-38
COc1ccc(NC(=O)Nc2ccc3c(c2)C(=O)N([C@H](C)CO)C[C@H](C)[C@@H](CN(C)C(=O)Nc2c(C)noc2C)O3)cc1,0,-5,-23,-8,-14,-8,x,x,x
COc1ccc(OC)c(CC(=O)Nc2ccc3c(c2)CCC3)c1,-5,-10,14,8,15,6,x,x,x
CCn1c(C)c(C)c2cc(C(=O)NCCN3CCOCC3)ccc21,5,58*,-1,-4,3,11,29,6,-10
Cc1noc(C)c1S(=O)(=O)N(C)C[C@@H]1OCc2cn(nn2)CCCC(=O)N([C@H](C)CO)C[C@H]1C,x,x,x,-1,10,x,x,x,x
CCCS(=O)(=O)NC(=O)C1(C)CCCN(C(=O)c2c(C)noc2C)C1 (stereo not drawn),8,x,-3,9,10,-11,x,x,x
O=C(Cc1cccs1)Nc1nnc(COc2ccccc2)s1,-10,99*,2,4,3,7,19,12,7
COc1ccc2sc(N(CCCN(C)C)C(=O)c3nc4ccccc4s3)nc2c1,-29,-2,-10,-9,-19,-36,x,x,x
COc1cc(OC)cc(C(=O)N2CC(=O)Nc3ccccc32)c1,-2,55,7,-16,8,0,29,48*,-50
COc1ccc(S(=O)(=O)N2CCCc3nc(C)c(C)cc32)cc1,x,x,x,-6,11,x,x,x,x
Cc1cc(Br)cn2c(Cc3ccccc3C(F)(F)F)c(-c3ccco3)nc12,x,x,x,12,-4,x,x,x,x
O=C(Cn1nc(C(=O)O)c2ccccc2c1=O)Nc1ccccc1C(F)(F)F,-2,79*,11,5,10,-5,12,7,-20
O=C(NCCCN1CCOCC1)c1ccc(CSc2ccc(Cl)cc2)cc1,13,57*,-17,5,-2,14,22,16,-50
C[C@@H]1CN([C@H](C)CO)C(=O)c2ccccc2-c2ccccc2CO[C@@H]1CN(C)C(=O)Nc1ccccc1,x,x,x,5,7,x,x,x,x
